Molecules are shown by their SMILES. The campaign covered roughly 1,200 compounds. About 600 (50%) were called active. Cut-off read from the data, not from the text of the source: active = inhibition above about 42%; inactive = the rest. The set was probably picked from earlier hits. The list shows a part of the results. Results with a measured potency or affinity are listed apart.

The assay deals with SUMO-conjugating enzyme UBC9 (Homo sapiens) (UniProt P63279). In words: SUMOylation inhibitor hit validation, confirmation, SUMOylation inhibitor project, biochemical, AlphaScreen (AID 2018). Particulars: AlphaScreen in vitro SUMOylation assay; at 35 µM; active compounds read high.
Sequence of SUMO-conjugating enzyme UBC9 (Homo sapiens) (P63279 whole entry, looked up): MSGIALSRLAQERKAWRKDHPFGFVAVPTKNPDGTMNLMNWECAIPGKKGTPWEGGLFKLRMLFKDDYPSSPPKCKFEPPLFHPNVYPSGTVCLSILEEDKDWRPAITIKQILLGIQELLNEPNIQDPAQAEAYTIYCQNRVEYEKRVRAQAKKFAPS
One may read the inhibition as the relative decrease from the control value, in per cent. Regarding `CC(=O)NC1C(=O)N(CCN2CCOCC2)c2ccc(Br)cc21` (stereo unspecified), the inhibition is 99% (active).

As to `CN(C)S(=O)(=O)c1cc(NC(=O)CNCc2ccccc2)ccc1Cl`, the inhibition is -19.5% (inactive).

As for `COc1ccccc1C(=O)Nc1sc2c(c1C(=O)NCc1ccco1)CCCC2`, the inhibition was 35.7% (inactive).

Turning to `N#CC(C(=O)NC1CC1)c1nc2ccccc2nc1N1CCCC1` (stereo unspecified), the inhibition was 29% (inactive).

As to `N#Cc1c(-c2cccc(Br)c2)cc(-c2ccco2)[nH]c1=O`, the inhibition was 54% (active).

With `COc1ccc(Cn2c(C)c(C)c(C#N)c2NC(=O)Nc2ccc(F)cc2)cc1`, the inhibition is -26.7% (inactive).

On to `COCCn1c(-c2cccs2)csc1=Nc1cccnc1`, for which the inhibition is 12.7% (inactive).

As for `Cc1c(Br)c(O)c(Br)c2sc(=O)oc12`, the inhibition was 49.6% (active).

Turning to `Cc1cccn2c(=O)c3cc(S(=O)(=O)c4ccc(F)cc4)c(=N)n(Cc4ccco4)c3nc12`, the inhibition was 7.6% (inactive).

In the case of `CC(=O)c1ccc(NC(=O)Nc2cccnc2)cc1`, the inhibition is -7.1% (inactive).

With `O=C(Nc1ccc(-n2nncc2-c2ccco2)cc1)c1cc2ccccc2oc1=O`, the inhibition is 35.2% (inactive).

`Cc1ccc(C)c(-c2nc3ccc(N)cc3[nH]2)c1`: the inhibition is 8.5% (inactive).

On to `c1ccc(Nc2ccccc2Nc2ccccn2)nc1`, for which the inhibition is -1.2% (inactive).

For the compound `CN(CCC#N)C(=O)COC(=O)c1c2c(nc3ccccc13)/C(=C/c1ccco1)CC2`, the inhibition is 43.2% (active).

With `Cc1ccc(NC(=S)Nc2cccc3cnccc23)cc1C`, the inhibition was 31.1% (inactive).

For the compound `Cc1ccc(NC(=O)CCC(=O)OCC(=O)c2ccc(-c3ccccc3)cc2)cc1`, the inhibition was 22.2% (inactive).

`CC1=NN(c2ccccc2)C(=O)C1`: the inhibition is 53.2% (active).

For `CCOC(=O)c1nn(-c2ccc3c(c2)CCN3C(C)=O)cc1O`, the inhibition was 16.7% (inactive).

For `COc1ccc(-c2csc(NC(=S)NC(=O)/C=C/c3ccco3)n2)cc1OC`, the inhibition was 74.2% (active).

Take `CCOc1cc(CNc2ccc(N3CCN(C(C)=O)CC3)cc2)cc(Br)c1OC`: the inhibition was 45.3% (active).

Regarding `Oc1ccc(N=Cc2c(O)ccc3ccccc23)cc1`, the inhibition is 21.9% (inactive).

Take `COc1cc(OC)cc(-c2nc(-c3ccccc3)no2)c1`: the inhibition was -70.2% (inactive).

Consider `Cc1c(C(=O)c2ccc(Cl)cc2[N+](=O)[O-])c2ccccn2c1CCC#N`, for which the inhibition was 17.8% (inactive).

Consider `COc1ccc(OC)c2c1C(=O)c1ccccc1C2=O`, for which the inhibition is 44% (active).

Regarding `Cc1ccc(/C=c2\sc3nc(-c4ccco4)nn3c2=O)o1`, the inhibition is 83.3% (active).

Take `CCCCNC(=O)Oc1c(Br)cc2sc(=O)oc2c1Br`: the inhibition is 88.3% (active).

Take `COc1ccc(C(N)c2nccc3cc(OC)c(OC)cc23)cc1OC` (stereo unspecified): the inhibition was 22.1% (inactive).

Turning to `O=C(Nc1ccc(Cl)c(Cl)c1)Nn1cnnc1`, the inhibition is -10.6% (inactive).

For `CN1C(=O)c2cccc3c(S(=O)(=O)NCc4ccco4)ccc1c23`, the inhibition was 5% (inactive).

With `Cc1ccoc1C(=O)NCCCNC(=O)c1occc1C`, the inhibition is 56.7% (active).

As for `Cc1cccc(S(=O)(=O)C(C#N)c2nc3ccccc3nc2N2CCCC2)c1` (stereo unspecified), the inhibition was 28.3% (inactive).

In the case of `COc1ccc(CC2S/C(=N/N=C/c3ccccc3O)NC2=O)cc1` (stereo unspecified), the inhibition was 19% (inactive).

As for `Cc1cc(C)cc(NC(=S)Nc2cccc3ccccc23)c1`, the inhibition is 4% (inactive).

As to `CCN(CC)C(=O)C1CCCN(C(=O)Nc2ccc3nsnc3c2)C1` (stereo unspecified), the inhibition was -9% (inactive).

`S=c1[nH]nc(-c2cc(-c3ccco3)[nH]n2)n1-c1cccc2ccccc12`: the inhibition was 46.9% (active).

On to `NC(=O)CC(NC(=O)Cc1ccc(Br)cc1)c1ccc(NCCOc2ccccc2)c([N+](=O)[O-])c1` (stereo unspecified), for which the inhibition is 10.7% (inactive).

`Cc1[nH][nH]c(=O)c1C(c1ccc(-c2ccc(Cl)c(Cl)c2)o1)c1c(C)[nH][nH]c1=O`: the inhibition is 45.9% (active).

For the compound `Fc1ccc(NC(=S)Nc2cccc3cnccc23)cc1`, the inhibition was 9.9% (inactive).

With `COCCn1nnnc1C(c1cc2ccc(OC)cc2[nH]c1=O)N1CCc2ccccc2C1` (stereo unspecified), the inhibition is 4.8% (inactive).

Regarding `CC(C)NC(=O)N1CCC(n2nccc2NC(=O)CCOc2ccccc2)CC1`, the inhibition is 9% (inactive).

In the case of `COc1ccc(/C=C2/C(=O)N(c3ccccc3)N=C2C)cc1OC`, the inhibition is 38.1% (inactive).

Turning to `Cc1[nH]n(-c2ccccc2)c(=O)c1C(C[N+](=O)[O-])c1ccc(Br)cc1` (stereo unspecified), the inhibition is 101% (active).

Turning to `CCC(=O)c1ccccc1OCCSc1nc(C)cc(=O)[nH]1`, the inhibition was 10.6% (inactive).

As for `O=C(CNc1cccc2ccccc12)c1ccc([N+](=O)[O-])cc1`, the inhibition is 26.3% (inactive).

As for `Cc1ccc(-n2c(SCC(=O)N/N=C/c3ccccc3C(=O)O)nnc2-c2ccc(Cl)cc2)cc1`, the inhibition was 3.5% (inactive).

`C=CCN(CC=C)c1nc2ccccc2nc1C(C#N)C(=O)OC(C)C` (stereo unspecified): the inhibition was -10.3% (inactive).

On to `CC(=O)C1C(=O)C=C(c2ccco2)CC1c1ccccc1` (stereo unspecified), for which the inhibition was -5.3% (inactive).

In the case of `O=c1c(-c2c(O)cc(O)c3c(=O)cc(-c4ccc(O)cc4)oc23)c(-c2ccc(O)cc2)oc2cc(O)cc(O)c12`, the inhibition was 99.8% (active).

On to `COc1ccc(-c2cc(-c3ccccc3)n3ncnc3n2)cc1`, for which the inhibition was 5.5% (inactive).

For `S=C(Nc1ccc2nc(-c3ccccn3)c(-c3ccccn3)nc2c1)N1CCOCC1`, the inhibition was 3.8% (inactive).

As to `CC(C)CNC1=CC(=O)CC(c2ccco2)C1` (stereo unspecified), the inhibition is 0.4% (inactive).

Turning to `O=C(NCCc1csc(-c2ccccc2)n1)c1c(F)cccc1Cl`, the inhibition was -8.6% (inactive).

As for `CC1CCCN(C2=C(NS(=O)(=O)c3ccc(Br)cc3)C(=O)c3ccccc3C2=O)C1` (stereo unspecified), the inhibition is 55.3% (active).

For `CN(C)/C=C1\Oc2ccc3ccccc3c2C1=O`, the inhibition was -1.5% (inactive).

On to `CCOC(=O)c1ccc(N2C(=O)c3n[nH]c(-c4ccco4)c3C2c2ccc([N+](=O)[O-])cc2)cc1` (stereo unspecified), for which the inhibition was 34.2% (inactive).

Regarding `O=c1c2ccccc2oc2cc(NCCCN3CCOCC3)ccc12`, the inhibition was -1.4% (inactive).

Regarding `CCOc1cc(NC(=S)NCc2ccco2)c(OCC)cc1NC(=O)CC`, the inhibition was -0.7% (inactive).

Regarding `Cc1oc2c(c(C)cc3oc(=O)c(CC(=O)NCC(=O)NCC(=O)O)c(C)c32)c1C`, the inhibition was -1.1% (inactive).

For `Clc1ccc(C2=CSC3=Nc4cccc5cccc(c45)N23)cc1`, the inhibition was 101% (active).

Consider `CC1CCN(Cc2cc(=O)oc3cc(O)c(Cl)cc23)CC1`, for which the inhibition is -10.6% (inactive).

Consider `Cc1ccc2[nH]c3c(c2c1)CN(C(=O)CN1CCN(c2cccc(C)c2C)CC1)CC3`, for which the inhibition was 41.7% (inactive).

In the case of `Nc1c(Cl)cc(NC(=O)c2ccccc2C(=O)O)cc1Br`, the inhibition was 8% (inactive).

`COc1ccc2c(c1)Cc1sc(NC(=O)c3ccccc3)nc1-2`: the inhibition is 34.5% (inactive).

Regarding `COCCn1c(N)c(C(=O)OCc2ccccc2)c2nc3ccccc3nc21`, the inhibition was -26.1% (inactive).

For the compound `Brc1ccc(OCCN2CCOCC2)cc1`, the inhibition was 13.4% (inactive).

For `Cc1ccc(F)c(NC(=S)Nc2cccc3ccccc23)c1`, the inhibition was 10.1% (inactive).

For the origin of these results see PubChem BioAssay AID2018 (Sanford-Burnham Center for Chemical Genomics, 2009).
